Consider 14 compounds from PubChem BioAssay (EPA / NIEHS).

In assay [1] the target is Transcriptional activator Myb (Homo sapiens) (UniProt P10242). Kind of assay: ATG_Myb_CIS: Attagene CIS-FACTORIAL HepG2 Assay for human Myeloblastosis (Myb) Proto-Oncogene Transcription Factor (AID 2282986). Particulars: HepG2 Attagene CIS-FACTORIAL Myb reporter transcription; actives raise or lower the signal. In a few lines: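 Fluorescence signals from capillary electrophoresis of RT-PCR-amplified reporter cDNA give the read-out. Cells: HepG2 transfected with multiple cis-regulated reporter units. Exposure lasts 24 hours; DMSO defines baseline for gain or loss of signal.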

Assay [2] addresses Nuclear respiratory factor 1 (Homo sapiens) (UniProt Q16656). Kind of assay: ATG_NRF1_CIS: Attagene CIS-FACTORIAL HepG2 Assay for human Nuclear Respiratory Factor 1 (NRF1) Orphan Gene (AID 2282987). Conditions: HepG2 NRF1 cis-element reporter, Attagene multiplex; actives raise or lower the signal. The procedure, abridged: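 Transcriptional reporter readout, one component of a 52-endpoint multiplexed HepG2 panel. Exposure 24 h; mRNA detected via RT-PCR and fluorescent capillary electrophoresis; fitting in both directions against DMSO.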

A short description of assay [3]: ATG_NFI_CIS: Attagene CIS-FACTORIAL HepG2 Assay for human Nuclear Factor I (NFI) (AID 2282989). Particulars: HepG2 cis-regulatory reporter, NFI response element transcription; actives raise or lower the signal. The procedure, abridged:
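Multiplexed cis-reporter system in human HepG2 cells reports native TF activity as reporter mRNA induction 24 h post-dose. Fragments labelled with 6-FAM, HpaI-digested and resolved by capillary electrophoresis; activity fitted both directions versus DMSO.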

For assay [4], the target named is Myc proto-oncogene protein (Homo sapiens) (UniProt P01106). Nature of the assay: ATG_Myc_CIS: Attagene CIS-FACTORIAL HepG2 Assay for human Myelocytomatosis (Myc) Proto-Oncogene Transcription Factor (AID 2282990). Conditions: HepG2, Attagene cis-reporter transcription factor activity; actives raise or lower the signal. The procedure, abridged: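 Read-out: fluorescent reporter mRNA fragments resolved by capillary electrophoresis after RT-PCR. Human HepG2 liver cells carried transfected cis-element reporter units and were dosed for 24 h. Gain or loss of signal fitted relative to DMSO baseline.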

The nature of assay [5]: ATG_NRF2_ARE_CIS: Attagene CIS-FACTORIAL HepG2 Assay for human Nuclear Factor Erythroid 2 Related Factor 2 (NFR2) response to Antioxidant Response Elements (ARE) (AID 2282992).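 As to AC50: reporter mRNA level measured by RT-PCR and capillary electrophoresis fluorescence.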 Particulars: HepG2 Attagene ARE/NRF2 reporter, transcription factor activity; actives raise or lower the signal. The procedure, abridged: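 Fluorescence intensity of reporter-specific cDNA fragments, separated by capillary electrophoresis, reflects mRNA induction in transfected HepG2 cells at 24 h. Activity is fitted bidirectionally, DMSO serving as baseline.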

Assay [6] is described as follows: ATG_Oct_MLP_CIS: Attagene CIS-FACTORIAL HepG2 Assay for human Octamer-Binding Transcription Factor (Oct) (AID 2282993). Conditions: HepG2 Attagene cis-factorial Oct reporter, mRNA; actives raise or lower the signal. The procedure, abridged:
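After 24 h compound exposure, transfected HepG2 cells were lysed for total RNA; reporter-specific cDNA was PCR-amplified, fluorescently labelled and sized by capillary electrophoresis. Bidirectional curve fitting used DMSO as baseline.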

Assay [7] concerns the target Cellular tumor antigen p53 (Homo sapiens) (UniProt P04637). Kind of assay: ATG_p53_CIS: Attagene CIS-FACTORIAL HepG2 Assay for human p53 Transcription Factor (AID 2282994). Conditions: HepG2 p53 cis-element reporter, Attagene mRNA; actives raise or lower the signal. In a few lines: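 Transiently transfected HepG2 (multiple cis reporter transcription units); exposure 24 h; reporter RNA via RT-PCR, 6-FAM extension, 2 h HpaI digest at 37 C, CE detection; DMSO baseline.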

Assay [8] in a line: BSK_3C_TissueFactor: BioMAP Diversity Plus: 3C Assay for Tissue Factor Biomarker Activity (AID 2282997). Particulars: BioMAP 3C HUVEC, tissue factor biomarker readout; actives raise or lower the signal. The procedure, abridged: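 Cells used were primary human umbilical vein endothelial cells. They were dosed with chemical, and after 24 h Tissue Factor was quantified by ELISA. Curves were fitted bidirectionally with DMSO as baseline.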

A short description of assay [9]: BSK_3C_uPAR: BioMAP Diversity Plus: 3C Assay for Urokinase-type plasminogen activator receptor (uPAR) Biomarker Activity (AID 2282998). Conditions: BioMAP 3C HUVEC, uPAR biomarker ELISA; actives raise or lower the signal. In a few lines: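 Values derive from bidirectional curve fitting relative to DMSO, which served as baseline of activity. uPAR was measured by ELISA in human umbilical vein endothelial primary cultures 24 h after compound addition.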

The nature of assay [10]: ATG_NF_kB_CIS: Attagene CIS-FACTORIAL HepG2 Assay for human Nuclear Factor Kappa B (NF-kB) (AID 2282991). Particulars: HepG2 Attagene cis-factorial NF-kB reporter mRNA; actives raise or lower the signal. The procedure, abridged:
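HepG2, transient multi-reporter transfection, cis promoter elements (endogenous TFs). 24 h exposure. Total RNA → RT → PCR → 6-FAM label → HpaI → CE. Gain/loss vs DMSO.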

Where “and” joins values, the source holds several entries; their conditions need not be identical. Equal entries are not always repeated. Calls of active or inactive are those of the source. The calls were made as follows: active = hit-call score of the fitted dose curve at least 0.9, where 1 is the maximum; inactive = score below 0.9.

Chain of Myc proto-oncogene protein (Homo sapiens) (P01106 whole entry, looked up, the tested form may be a part): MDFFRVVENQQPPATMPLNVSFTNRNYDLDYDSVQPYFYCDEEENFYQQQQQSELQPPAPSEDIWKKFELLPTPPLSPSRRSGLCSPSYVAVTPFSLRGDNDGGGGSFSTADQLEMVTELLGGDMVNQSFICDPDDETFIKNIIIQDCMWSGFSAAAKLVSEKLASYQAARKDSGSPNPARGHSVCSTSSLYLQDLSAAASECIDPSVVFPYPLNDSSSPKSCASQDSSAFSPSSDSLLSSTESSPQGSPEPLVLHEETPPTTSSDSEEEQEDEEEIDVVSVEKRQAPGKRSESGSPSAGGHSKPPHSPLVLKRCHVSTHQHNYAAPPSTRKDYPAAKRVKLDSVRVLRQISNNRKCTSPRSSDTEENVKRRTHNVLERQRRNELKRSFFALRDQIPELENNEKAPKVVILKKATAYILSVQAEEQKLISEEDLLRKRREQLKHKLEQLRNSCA
Chain of Nuclear respiratory factor 1 (Homo sapiens) (Q16656 whole entry, looked up): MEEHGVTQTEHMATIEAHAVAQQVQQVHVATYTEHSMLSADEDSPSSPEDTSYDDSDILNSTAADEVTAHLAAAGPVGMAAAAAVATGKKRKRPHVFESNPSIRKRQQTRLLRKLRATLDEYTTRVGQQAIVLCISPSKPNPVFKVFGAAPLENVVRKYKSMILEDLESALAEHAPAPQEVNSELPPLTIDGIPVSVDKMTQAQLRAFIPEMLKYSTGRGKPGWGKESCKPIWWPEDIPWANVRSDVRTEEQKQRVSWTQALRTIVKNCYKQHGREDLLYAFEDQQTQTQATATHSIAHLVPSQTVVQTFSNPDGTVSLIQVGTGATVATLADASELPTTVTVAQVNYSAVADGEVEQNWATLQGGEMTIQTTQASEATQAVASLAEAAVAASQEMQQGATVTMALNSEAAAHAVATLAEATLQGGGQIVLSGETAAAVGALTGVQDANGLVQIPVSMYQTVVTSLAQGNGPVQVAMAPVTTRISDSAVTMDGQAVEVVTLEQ
Chain of Cellular tumor antigen p53 (Homo sapiens) (P04637 whole entry, looked up): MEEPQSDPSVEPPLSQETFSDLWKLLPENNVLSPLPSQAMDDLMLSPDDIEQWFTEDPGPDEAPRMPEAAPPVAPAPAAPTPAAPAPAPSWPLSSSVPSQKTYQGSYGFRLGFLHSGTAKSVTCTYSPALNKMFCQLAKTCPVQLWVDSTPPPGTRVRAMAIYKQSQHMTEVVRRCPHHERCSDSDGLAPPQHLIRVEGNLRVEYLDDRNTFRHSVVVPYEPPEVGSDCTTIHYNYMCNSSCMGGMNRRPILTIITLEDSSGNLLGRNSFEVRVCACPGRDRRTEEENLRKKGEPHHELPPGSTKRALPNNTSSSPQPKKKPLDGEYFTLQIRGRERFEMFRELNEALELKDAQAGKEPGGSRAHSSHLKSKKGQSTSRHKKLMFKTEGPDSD
Chain of Transcriptional activator Myb (Homo sapiens) (P10242 whole entry, looked up): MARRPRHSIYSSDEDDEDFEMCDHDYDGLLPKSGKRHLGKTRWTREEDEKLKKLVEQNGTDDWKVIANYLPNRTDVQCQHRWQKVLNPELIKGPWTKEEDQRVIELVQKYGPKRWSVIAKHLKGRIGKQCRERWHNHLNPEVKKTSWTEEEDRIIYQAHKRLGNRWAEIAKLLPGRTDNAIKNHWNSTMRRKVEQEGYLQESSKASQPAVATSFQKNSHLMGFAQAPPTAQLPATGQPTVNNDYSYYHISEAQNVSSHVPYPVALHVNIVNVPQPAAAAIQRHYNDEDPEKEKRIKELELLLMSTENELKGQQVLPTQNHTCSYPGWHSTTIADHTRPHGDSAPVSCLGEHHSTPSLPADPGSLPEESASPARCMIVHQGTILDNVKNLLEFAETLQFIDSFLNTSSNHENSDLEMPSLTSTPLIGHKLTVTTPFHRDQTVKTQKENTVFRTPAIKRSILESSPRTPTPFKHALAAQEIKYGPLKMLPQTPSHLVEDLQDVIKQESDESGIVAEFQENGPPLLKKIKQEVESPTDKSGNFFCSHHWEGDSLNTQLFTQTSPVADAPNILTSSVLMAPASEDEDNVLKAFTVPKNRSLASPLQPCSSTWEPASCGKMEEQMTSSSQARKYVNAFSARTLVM

With `Fc1ccc(Oc2ccnc3cc(Cl)cc(Cl)c23)cc1`, the call in assay [1], in assay [2], in assay [3], in [4], in assay [6] and in assay [7] was inactive. Also, the AC50 in assay [5] was 3.83 µM (active); in [8] it was 34700 nM (active); in [9], 31200 nM (active).
Regarding `COC(=O)N(OC)c1ccccc1COc1ccn(-c2ccc(Cl)cc2)n1`, the compound was classed as inactive in assay [1], in assay [2], in [3], in assay [4], in [7] and in assay [8]. In addition, the half-maximal activity concentration (AC50) in assay [5] was 0.635 µM (active); in assay [6] it was 702 nM (active); in assay [9], 20000 nM (active).
Regarding `CCOC(=O)CC(SP(=S)(OC)OC)C(=O)OCC` (stereo unspecified), the compound was classed as inactive in [1], in [2], in assay [3], in assay [4], in [10] and in assay [7]. Also, the result in [8] was inactive. For the same compound, the AC50 in [5] was 25.1 µM (active) and 19.6 µM (active); in [6], 133 µM (active) and 24 µM (active); in assay [9], 5140 nM (active).
Take `CC(C)(C)c1ccc(CSc2cnn(C(C)(C)C)c(=O)c2Cl)cc1`: the result in assay [1], in [3], in assay [4], in [7] and in [8] was inactive. The AC50 in assay [2] was 19100 nM (active); in [5], 0.0912 µM (active); in [6] it was 24 nM (active); in assay [9], 8480 nM (active).
With `CCNc1nc(Cl)nc(NCC)n1`, the call in assay [1], in assay [2], in assay [3], in assay [4], in assay [5] and in assay [6] was inactive. The compound was called inactive in assay [7], in assay [8] and in [9].
For the compound `COc1cnc(OC)n2nc(NS(=O)(=O)c3c(OCC(F)F)cccc3C(F)(F)F)nc12`, the call in [1], in assay [2], in [3], in assay [4], in [5] and in [6] was inactive. In addition, the outcome in assay [7], in [8] and in assay [9] was inactive.
`O=C(O)c1nc(Cl)ccc1Cl`: the call in assay [1], in [2], in assay [3], in [4], in assay [5] and in [6] was inactive. The outcome in assay [7], in assay [8] and in assay [9] was inactive.
For `CCCCOC(=O)c1ccccc1C(=O)OCCCC`, the compound was called inactive in assay [1], in assay [2], in assay [3], in assay [4], in assay [10] and in [6]. Besides, the result in assay [7], in assay [8] and in [9] was inactive. Also, the half-maximal activity concentration (AC50) in assay [5] is 62.4 µM (active) [middle of 5 runs].
Turning to `COc1nc(C)nc(NC(=O)NS(=O)(=O)c2ccccc2Cl)n1`, the compound was classed as inactive in [1], in assay [2], in assay [3], in assay [4], in assay [5] and in [6]. For the same compound, the call in [7], in assay [8] and in assay [9] was inactive.
Consider `CCc1nn(C)c(C(=O)NCc2ccc(C(C)(C)C)cc2)c1Cl`, for which the result in [1], in [2] and in [4] was inactive. The half-maximal activity concentration (AC50) in [3] was 353 nM (active); in assay [10], 709 nM (active); in [5] it was 0.214 µM (active); in [6], 397 nM (active); in assay [7] it was 1900 nM (active); in [8], 20000 nM (active). The AC50 in assay [9] was 26700 nM (active).
Turning to `CCNc1nc(Cl)nc(NC(C)C)n1`, the result in [1], in assay [2], in assay [3], in assay [4], in [10] and in [5] was inactive. For the same compound, the result in assay [6], in assay [7], in [8] and in assay [9] was inactive.
Turning to `C#CCOS(=O)OC1CCCCC1Oc1ccc(C(C)(C)C)cc1` (stereo unspecified), the call in [1], in assay [2], in [3], in assay [4], in assay [10] and in assay [7] was inactive. In addition, the outcome in assay [8] was inactive. Moreover, the concentration at half-maximal activity (AC50) was 1.19 µM (active) in assay [5], 811 nM (active) in assay [6] and 7030 nM (active) in assay [9].
Turning to `Cc1cc(Cl)ccc1OCC(=O)O`, the result in [1], in [2], in assay [3], in assay [4], in assay [5] and in assay [6] was inactive. Further, the compound was called inactive in assay [7], in assay [8] and in assay [9].
`COC(=O)C=C(C)OP(=O)(OC)OC`: the compound was classed as inactive in assay [1], in assay [2], in [3], in assay [4], in [6] and in assay [7]. In addition, the outcome in [8] and in [9] was inactive. Further, the AC50 in assay [5] was 50 µM (active).
